# PI5P4K alpha inh = PI5P4K alpha (human) kinase inhibition. P48426. PI5P4Kalpha enzyme, ADP-Glo luminescence, 60 min; active compounds read low. max response, %. actives 1.2% (n = 330,000). AID 652105; active = max response of -50% or lower; inconclusive = between -30% and -50%; inactive = -30% or higher; note: value at the top dose of about 77 µM; % is set by controls: 0 for no effect and ±100 for the full control effect
#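 Luminescence from ADP-Glo served as readout of PI5P4Kalpha activity in a qHTS format. Reaction: enzyme, substrate, compound, ATP at 5 microM final, 60 min at RT.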
# HP1b chromo inh = inhibitors of HP1-beta chromodomain binding to methylated histone tails; AlphaScreen HP1-beta / biotin-H3K9me3 peptide binding; actives 0.56% (n = 390,000); AID 540317; Potency, µM (series often up to 114 µM), without a hit: at the top dose activity change, negative = inhibition, usual class: inhibitors; note: potency is the fitted concentration of half-maximal effect; nearly all actives have a fitted effect of over 70% in size
#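 Compound inhibition of the preformed complex between 50 nM HP1-beta and 50 nM biotinylated H3K9me3 peptide was read by AlphaScreen. Buffer was PBS pH 7.4 with 0.01% Tween-20. Incubations ran 30 min at room temperature, with 10 ug/mL donor/acceptor beads.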
# JMJD2E inh = JMJD2E (human) inhibition. Potency, µM (doses to about 57.1 µM), inactives show top-dose activity change, negative = inhibition, hits mostly inhibitors. JMJD2E catalytic domain, FDH-coupled NADH fluorescence (FDH is formaldehyde dehydrogenase). B2RXH2. actives 1.6% (n = 230,000); active = well fitted inhibition curve with a large enough effect, not every such curve was filed as active; inconclusive = small, poorly fitted or top-dose-only effect, or another doubt; inactive = no such curve, though single readings can be large or run the other way;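 note: potency is the fitted concentration of half-maximal effect; 0% = wells with enzyme and -100% = buffer wells without enzyme; nearly all actives have a fitted effect of over 50% in size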
# JMJD2A Tudor = JMJD2A Tudor domain (human) inhibition; actives 4.4% (n = 390,000); AlphaScreen JMJD2A-Tudor / H3K4me3 peptide binding; AID 504339; Potency, µM (top dose mostly 114 µM), inactives show top-dose activity change, negative = inhibition, usual class: inhibitors; note: potency is the fitted concentration of half-maximal effect; % is set by controls: 0 for no effect and ±100 for the full control effect; nearly all actives have a fitted effect of over 50% in size
# BAZ2B block = BAZ2B (human) inhibition; AlphaScreen BAZ2B-H3K14Ac peptide displacement; Potency, µM (series often up to 114 µM), without a hit: at the highest dose activity change, negative = inhibition, actives largely listed as inhibitors; actives 4.4% (n = 360,000); note: potency is the fitted concentration of half-maximal effect; % is set by controls: 0 for no effect and ±100 for the full control effect; nearly all actives have a fitted effect of over 60% in size
#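 BAZ2B (50 nM) with biotin-H3(5-23)K14Ac peptide (50 nM) in PBS pH 7.4, 0.01% Tween-20, preformed 30 min, then compound 30 min at room temperature; top concentration 110uM. AlphaScreen streptavidin donor/nickel chelate acceptor beads (10 ug/mL final), 20 min dark, signal read.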
# L3MBTL1 inh = inhibitors of human L3MBTL1; AlphaScreen L3MBTL1–H3K9me1 peptide binding; Potency, µM (highest dose often 57.1 µM), inactives show top-dose activity, negative = inhibition, hits mostly inhibitors; actives 0.66% (n = 230,000); note: potency is the fitted concentration of half-maximal effect; % is set by controls: 0 for no effect and ±100 for the full control effect; nearly all actives have a fitted effect of over 60% in size
# Target sequence (Q9Y468 whole entry, looked up): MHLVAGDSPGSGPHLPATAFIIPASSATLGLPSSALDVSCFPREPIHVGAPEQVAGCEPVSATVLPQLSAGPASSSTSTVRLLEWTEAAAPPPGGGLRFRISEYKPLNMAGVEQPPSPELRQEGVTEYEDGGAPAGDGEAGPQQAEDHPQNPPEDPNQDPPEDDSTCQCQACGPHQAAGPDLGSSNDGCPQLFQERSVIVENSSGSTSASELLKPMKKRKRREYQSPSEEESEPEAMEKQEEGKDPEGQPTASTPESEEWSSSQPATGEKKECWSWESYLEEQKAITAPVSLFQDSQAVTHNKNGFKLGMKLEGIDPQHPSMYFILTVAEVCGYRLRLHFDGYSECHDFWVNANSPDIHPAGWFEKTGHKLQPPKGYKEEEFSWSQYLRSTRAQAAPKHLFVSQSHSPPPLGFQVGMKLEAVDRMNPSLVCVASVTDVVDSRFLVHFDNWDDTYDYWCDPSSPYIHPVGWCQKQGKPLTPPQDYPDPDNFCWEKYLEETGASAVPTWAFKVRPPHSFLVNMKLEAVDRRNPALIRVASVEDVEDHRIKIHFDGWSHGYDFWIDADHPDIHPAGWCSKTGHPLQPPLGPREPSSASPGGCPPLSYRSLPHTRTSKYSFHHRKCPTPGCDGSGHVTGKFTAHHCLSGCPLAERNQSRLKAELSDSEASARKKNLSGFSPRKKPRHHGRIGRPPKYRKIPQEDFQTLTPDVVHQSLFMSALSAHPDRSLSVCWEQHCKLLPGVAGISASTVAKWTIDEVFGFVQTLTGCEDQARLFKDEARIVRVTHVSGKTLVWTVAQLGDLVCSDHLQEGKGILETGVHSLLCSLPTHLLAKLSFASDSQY
#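 L3MBTL1 (50 nM) pre-complexed 30 min with biotinylated H3(1-15)K9me1 peptide (75 nM), then compounds added for 30 min at room temperature; AlphaScreen streptavidin donor/nickel chelate acceptor beads (10 ug/mL final) read after 30 min dark incubation.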
# Numbers without * were called inactive; ? = inconclusive; . = no result given; [ ] = another dose, or the depositor's remark. Most compounds without a hit are left out; they make up all but 5.7% or so of the library. Unless noted, calls come from the whole dose curve; as a rule, active = well fitted inhibition curve with a large enough effect; inconclusive = small, poorly fitted or top-dose-only effect; inactive = no such curve, though single readings can be large or run the other way.
SMILES,PI5P4K alpha inh,HP1b chromo inh,JMJD2E inh,JMJD2A Tudor,BAZ2B block,L3MBTL1 inh
COc1ccc(C/C(C)=N/NC(=S)Nc2ccc(C)c(C)c2)cc1,-14,-30%,1%,32µM*,1%,2%
C#CCOCCOCCOCCNc1nc(N2CCN(C(=O)[C@H]([C@@H](C)CC)n3cc([C@@H](N)CO)nn3)CC2)nc(N2CCN(C(=O)[C@H](Cc3ccc(O)cc3)n3cc([C@@H](N)CC(C)C)nn3)CC2)n1,-3,-11%,-8%,56µM*,32µM*,?
Cc1nnc(SCCN2CCOCC2)n1C,1,?,?,1µM*,?,-2%
Cc1cc(/C=N/NC(N)=S)c(C)n1-c1ccc(Br)cc1,-17,8%,?,-26%,?,.
COC(=O)c1ccccc1NC(=S)NC(NC(=O)c1ccco1)C(Cl)(Cl)Cl (centres undefined),.,-5%,?,-32%,-3%,-4%
Cc1ccccc1N1CCN(Cc2cccc(C(=O)O)c2)CC1,.,42%,5%,-5%,-1%,3%
CCOc1ccc(N2C(=O)S/C(=C\c3ccc(O)c(OC)c3)C2=O)cc1,-4,4%,1%,-8%,-2%,0%
Cn1cc([C@]2(O)C(=O)Nc3ccccc32)c2ccccc21,-4,.,.,.,.,.
c1ccc(Nc2ccccc2)cc1,-2,28%,.,-13%,-2%,6%
COC(=O)c1cc(CSc2nnc(NC3CCCCC3)s2)oc1C,6,19%,6%,89µM*,?,.
COC(OC)c1ccc(C#N)c(=O)[nH]1,3,26%,?,-2%,-9%,1%
COc1ccc(NS(=O)(=O)c2ccccc2)cc1NS(=O)(=O)c1ccccc1,.,.,.,-16%,.,.
O=C1CCN(C(=O)Nc2ccccc2Cl)N1,-7,2%,10%,?,2%,6%
c1ccc(-c2nccc(-c3ccco3)n2)nc1,1,32%,?,?,32µM*,-27%
CN(C)CCn1c(=O)n(Cc2ccccc2)c(=O)c2c3c(sc21)CCCCC3,6,?,.,40µM*,?,.
Cc1c(C)n(C)c2ccc(C(=O)NCCc3ccco3)cc12,-9,?,.,?,35µM*,.
NC(=O)C1CCN(Cc2nc3ccccc3c(=O)[nH]2)CC1,7,6%,3%,3.2µM*,-35%,.
Cc1nnc(N2CCCC(C(=O)NCCc3ccccc3)C2)c2nn(-c3ccccc3)c(C)c12 (centres undefined),.,11%,.,-6%,-13%,.
Cc1cccc(NC(=S)NNc2cccc(Cl)c2)c1,1,10µM*,.,56µM*,10µM*,.
Cc1cccc(N2CCN(CCCNc3ncnc4onc(-c5ccc(Cl)cc5)c34)CC2C)c1 (centres undefined),.,-21%,.,?,?,.
CCCCn1cc(S(=O)(=O)c2ccc(Cl)cc2)c(=O)c2cc(F)c(N3CCCCC3)cc21,.,16%,.,-12%,0%,.
CCN(CC(=O)Nc1c(C(=O)OC)[nH]c2ccccc12)c1ccc2c(c1)OCO2,0,-7%,-16%,?,?,25µM*
COc1cccc(N2CCN(C(=O)C3CCN(S(=O)(=O)c4cccc5nonc45)CC3)CC2)c1,.,-8%,.,?,-30%,.
CN(C)c1oc(-c2ccc(Cl)cc2)nc1S(=O)(=O)c1ccccc1,?,?,8%,79µM*,?,-3%
COc1cc2c(cc1OC)CN(Cc1cccs1)CC2,.,?,?,3.2µM*,-39%,6%
SMILES,PI5P4K alpha inh,HP1b chromo inh,JMJD2E inh,JMJD2A Tudor,BAZ2B block,L3MBTL1 inh
N#C/C(=C\c1ccc(-c2ccccc2C(=O)O)o1)c1nc2ccccc2[nH]1,-69*,5%,.,20µM*,79µM*,.
COc1ccc(N2CCN(c3oc(-c4ccco4)nc3C#N)CC2)cc1,16,?,?,32µM*,.,?
COc1ccccc1-c1cc2nc(C)c(CCC(=O)Nc3ccc(Br)c(C)c3)c(C)n2n1,.,23%,.,-14%,0%,.
CC/C(=N\Nc1ccccc1[N+](=O)[O-])c1ccc(O)cc1,12,13µM*,-1%,14µM*,6.3µM*,25µM*
O=C(Nc1ccccc1Oc1ccccc1)c1cc([N+](=O)[O-])ccc1Cl,11,-20%,1%,?,?,-9%
COc1ccc(NC(=O)CCCn2cnc3ccccc3c2=O)c(OC)c1,0,4%,.,-18%,-10%,.
COc1ccc(S(=O)(=O)c2cc3cc(C(C)(C)C)cc(O)c3oc2=O)cc1,.,-17%,.,?,25µM*,.
O=C(CCN1C(=O)/C(=C/c2ccccc2F)SC1=S)Nc1cccnc1,6,-6%,.,?,1.1µM*,.
COC(=O)c1ccc(OC)c(Cn2c(=O)n(-c3ccc(C)cc3)c(=O)c3c2cnn3C)c1,.,25%,.,-7%,-2%,.
c1ccc2ncccc2c1,2,19%,.,-18%,.,28%
CCCCn1c(CNC(=O)c2ccc(OC)cc2)nnc1SCC(=O)Nc1ccccc1,.,24%,.,-18%,-9%,.
COc1ccc(-c2nn(-c3ccc(C)c(Cl)c3)c3c2cnc2cc(OC)c(OC)cc23)cc1,.,39%,.,-1%,-16%,.
Oc1c(N=Nc2ccccc2)sc2ccccc12,-7,-24%,-7%,?,2µM*,-26%
COc1cc2ncnc(NCc3ccc(C)o3)c2cc1OC,0,9%,-26%,-34%,-31%,-10%
NC(=O)c1ccc(N2CCN(c3ccc(O)cc3)CC2)c([N+](=O)[O-])c1,-55*,79µM*,-20%,25µM*,?,-4%
O=C(CN1C(=O)NC2(CCCC2)C1=O)OCCOc1ccc(Cl)cc1,0,35%,.,-1%,2%,-1%
CN(C(=O)CSc1nc2ccc(NC(=O)COc3ccccc3Cl)cc2s1)c1ccccc1,.,38%,.,-3%,0%,.

# Screening data from PubChem.
